# High-throughput results: PubChem BioAssay, several laboratories
# CSC inhib = blocks cancer stem cells; AID 2717; cancer stem cell-like cells viability, luminescence; inhibition, % at 7.5 µM; 300,000 compounds, 1.1% hits; in the data active = inhibition above about 75%; tested in HMLE shEcad cells
# Beta cell apopt = blocks beta cell apoptosis | protection from apoptosis, % (concentration not given with the values) | INS-1E cytokine-induced death, ATP luminescence, 48 h; percent of positive-control rescue, neutral wells zero | AID 435005 | 300,000 compounds, 0.8% hits;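 active = Every replicate reaches about 75%, or at least half do and their mean reaches it too, limit read from the data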;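 note: 0% = cytokine-treated negative control wells and 100% = positive control rescue; higher means more ATP so stronger rescue from cytokine killing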
# Calb FLC = affects C. albicans growth with fluconazole | AID 1979 | C. albicans CaCi-2 (fluconazole-resistant clinical isolate) + fluconazole, Alamar Blue growth, 48 h | 300,000 compounds, 0.57% hits | growth inhibition, % (test concentration not listed);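 active = growth inhibition above about 58% in most replicates, limit read from the data, passing the limit was not always enough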;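 note: all wells also contain fluconazole at 8 µg/ml as a sub-toxic cotreatment; 0% = median of DMSO wells and 100% = median of geldanamycin control wells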
# PP1 counter = counter-screen for PP5 inhibitors: inhibitors of human PP1-alpha. P62136. purified PP1alpha, OMFP fluorescence. inhibition, % at 6.7 µM. 320,000 compounds, 0.9% hits;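 active = inhibition above the mean inhibition of all tested compounds plus 3 SD, computed separately for each screening campaign, cut at about 15% in these data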
# PP5 primary = inhibitors of human protein phosphatase 5 (PP5); AID 1987; 320,000 compounds, 0.18% hits; inhibition, % at 6.7 µM; purified PP5c, OMFP substrate fluorescence;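 active = inhibition above the campaign's mean inhibition across all tested compounds plus 3 SD, cut at about 9.5% in these data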;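 note: 0% = DMSO only and 100% = 100 µM cantharidin control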
# Target sequence (P53041 whole entry, looked up): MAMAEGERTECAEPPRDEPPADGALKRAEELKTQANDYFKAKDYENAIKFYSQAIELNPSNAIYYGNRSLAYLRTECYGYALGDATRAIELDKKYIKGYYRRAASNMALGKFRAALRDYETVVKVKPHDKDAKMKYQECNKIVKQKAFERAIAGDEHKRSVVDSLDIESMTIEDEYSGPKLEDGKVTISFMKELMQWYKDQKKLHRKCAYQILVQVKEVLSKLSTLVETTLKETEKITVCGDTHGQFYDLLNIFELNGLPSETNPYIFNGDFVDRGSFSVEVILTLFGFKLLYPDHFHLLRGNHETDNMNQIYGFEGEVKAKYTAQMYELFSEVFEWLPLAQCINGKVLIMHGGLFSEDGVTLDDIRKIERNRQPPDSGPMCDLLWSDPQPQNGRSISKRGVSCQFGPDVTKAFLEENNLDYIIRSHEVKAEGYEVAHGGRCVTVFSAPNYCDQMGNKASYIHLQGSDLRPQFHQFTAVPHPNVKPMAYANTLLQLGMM
# Mdm2-MdmX inh = inhibitors of human Mdm2/MdmX interaction; 330,000 compounds, 3% hits; O15151+Q00987; inhibition, % at 8 µM; AID 485346; SaOS-2 split-luciferase Mdm2/MdmX complementation, luminescence;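 active = inhibition of at least 50% at 8 µM in the primary screen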
# Mdm2 MdmX conf = confirmation of human Mdm2/MdmX interaction inhibitors; shares compounds with Mdm2-MdmX inh; Mdm2-MdmX binding, luminescent assay; inhibition, % at 8 µM; 10,000 compounds, 55% hits; AID 489028; in the data active = inhibition above about 40%
# FLuc counter = counter-screen for Mdm2/MdmX inhibitors: full-length luciferase | shares compounds with Mdm2-MdmX inh | SaOS-2 full-length luciferase counterscreen, luminescence | inhibition, % at 8 µM | 6,200 compounds, 77% hits | AID 504607;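 active = mean inhibition at 8 µM reaching about 37%, which flags the compound as non-specific, limit read from the data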;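 note: p53-null SaOS-2 cells with luciferase driven by a doxycycline-inducible promoter; compound on cells about two nights before reading with doxycycline added after day one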
# * marks the source's active call; other numbers are inactive results; x = not tested or not shown. This is a sample that favours compounds with a hit; in the whole collection about 4.9% have one here.
SMILES,CSC inhib,Beta cell apopt,Calb FLC,PP1 counter,PP5 primary,Mdm2-MdmX inh,Mdm2 MdmX conf,FLuc counter
Cc1ccc(/C=C/C(=O)c2ccccc2)cc1,5,-4,-1,0,3,-27,x,x
O=C(NC1=C(NC2CCS(=O)(=O)C2)C(=O)c2ccccc2C1=O)c1ccccc1 (stereo not drawn),45,41,-8,3,5,90*,60*,49*
COC(=O)c1ccc(OC)c(Cn2c(=O)n(C)c(=O)c3sccc32)c1,-6,2,-3,-1,-2,25,x,x
O=[N+]([O-])c1c(Nc2ccc(O)cc2)cc(Cl)c2nonc12,91*,100*,87*,4,0,100*,100*,1
O=C1[C@H]2[C@@H](c3ccc(F)cc3)N3C(=O)N(c4ccc(Br)cc4)C(=O)[C@@]3(Cc3ccccc3)[C@H]2C(=O)N1C1CCCCC1,8,13,5,-1,4,84*,94*,27
O=C(Nc1ccc(F)cc1F)c1ccc(-n2cccn2)c([N+](=O)[O-])c1,2,4,1,-2,1,8,x,x
Cc1ccc(NC(=O)CCNS(=O)(=O)c2ccc(OC(F)(F)F)cc2)c(O)c1,6,0,-8,-2,2,8,x,x
CN1CCN(c2nc(-c3cccc([N+](=O)[O-])c3)nc3ccccc23)CC1,5,0,-22,-1,2,18,x,x
CCOC(=O)c1sc2nc(-c3ccco3)c3c(c2c1N)CC(C)(C)OC3,x,-9,2,7,3,12,x,x
Cc1cc(N2C(=O)C(O)=C(C(=O)c3ccco3)C2c2cccnc2)no1 (stereo not drawn),-5,-1,-13,2,1,4,x,x
CC[C@]12c3[nH]c4cc(-c5ccco5)ccc4c3CCN1C(=O)[C@@H](CC(=O)NCC13CC4CC(CC(C4)C1)C3)C[C@@H]2C(=O)N1CCN(C(=O)C2CC2)CC1,x,x,x,x,x,78*,-14,x
CC(C)c1ccc(OCC(=O)NNC(=S)NC(=O)c2ccco2)c(Br)c1,-1,11,-7,8,-2,50*,43*,71*
Cc1cc(C)c2c(N)c(C(=O)Nc3ncc(C)s3)sc2n1,x,14,x,-4,2,79*,81*,55*
CCCCc1c(O)cc(C)[nH]c1=O,3,-4,-2,-1,1,-30,x,x
Cn1c(=O)n(C)c2cc(NC(=O)CSc3nnc(-c4ccccc4O)n3-c3ccccc3)ccc21,-7,-2,-15,0,0,58*,19,x
CC(C)(C)C(=O)/C(=C/c1ccc(Cl)cc1)n1cncn1,30,-52,-1,x,x,99*,100*,0
COc1ccc([C@H]2CC(=O)C=C(c3ccc4c(c3)sc3ccccc34)C2)cc1,16,-5,x,-1,-1,38,x,x
CCCN1C(=O)c2cc(C(=O)Nc3ccc(OC)cc3OC)ccc2C1Nc1ccc(OC)cc1OC (stereo not drawn),-10,2,16,1,3,22,x,x
Cc1ccc(C(=O)N2CCCC2)cc1S(=O)(=O)Nc1cccc(C)c1C,-11,-7,0,-1,0,10,x,x
COc1ccc(OC)c(-c2nc(C(=O)NC3CCN(Cc4ccccc4)CC3)cc3c2[nH]c2ccccc23)c1,-1,x,-2,8,3,50*,20,x
COc1ccc2c(c1)OC[C@H]1[C@H]2N2C(=O)c3cc(OC)c(OC)cc3NC(=O)[C@@]2(C)[C@H]1c1ccccc1,4,12,x,4,7,58*,35,x
Cc1cccc(NC(=O)c2ccc(C3SCC(=O)N3CCc3ccccc3)cc2)c1 (stereo not drawn),0,37,-4,1,5,54*,25,x
Cc1c(C(=O)Nc2ccc(F)cc2)oc2ccc(S(=O)(=O)N3CC(C)CC(C)C3)cc12 (stereo not drawn),23,53,3,-3,-4,64*,39,69*
Cc1cc(Nc2ccccc2)nc(NCc2ccccc2)n1,34,101*,97*,9,5,53*,37,59*
CC(=O)c1cccc(Nc2nc(-c3ccccc3)cs2)c1,10,-3,-4,-7,3,-351,x,x
CN1CCCC(CC2c3ccccc3Sc3ccccc32)C1 (stereo not drawn),9,x,x,5,1,59*,39,65*
